Assay results published in the supplement of paper PMC12494721.
Structures can show the parent of a compound that is named as a salt.

These compounds were tested on Clostridium sporogenes DSM 1664 (assay: growth (OD595) fold change vs plate DMSO controls (fold change (ratio)); higher = more growth). Settings: 20 µM; incubation time: 27 h, anaerobic, 37 °C.
Procedure, shortened: (§1)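 Anaerobic 27 h, 37 °C mGAM 96-well cultures were shaken, then read for absorbance at 595 nm. Values were blank-subtracted and corrected for compound background using 20 µM compound solutions in water. A calibration factor of 5 converted them to OD. Growth is the fold change versus the median of plate DMSO controls. Fold changes above 1.5 were set to NA, and values are the mean of 2 biological replicates.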
`C[C@@H]1C[C@@H]([C@H](O)CC2CC(=O)NC(=O)C2)C(=O)[C@@H](C)C1` [Cycloheximide] was tested, and the growth was 1.17. Work on `CCNC1(c2cccs2)CCCCC1=O` (configuration not stated) [Tiletamine hydrochloride] yielded a growth of 1.04. `CCCC1COC(Cn2cncn2)(c2ccc(Cl)cc2Cl)O1` (configuration not stated) gave a growth of 0.938. Compound `ClC1C(Cl)C(Cl)C(Cl)C(Cl)C1Cl` (configuration not stated) has a growth of 1.06. In the case of `CN1C[C@H](CNC(=O)OCc2ccccc2)C[C@@H]2c3cccc4c3c(cn4C)C[C@H]21` [Metergoline], the growth is reported as 1.1. For `O=[N+]([O-])O[C@@H]1CO[C@H]2[C@@H]1OC[C@@H]2O` [Isosorbide mononitrate], the growth was 0.988. With `C[N+]1(C)CCCCC1` the growth was 1. Compound `N#Cc1nn(-c2c(Cl)cc(C(F)(F)F)cc2Cl)c(N)c1[S+]([O-])C(F)(F)F` (configuration not stated) has a growth of 1.16. For `COCC(=O)N(c1c(C)cccc1C)[C@H](C)C(=O)OC`, the growth was 0.945. In the case of `Cc1cc(C(F)(C(F)(F)F)C(F)(F)F)ccc1NC(=O)c1cccc(I)c1C(=O)NC(C)(C)CS(C)(=O)=O`, the growth is reported as 1.23. With `CC1C=CC=CCCC=CC=CC=CC=CC(OC2OC(C)C(O)C(N)C2O)CC2OC(O)(CC(O)C(O)CCC(O)CC(O)CC(O)CC(=O)OC(C)C(C)C1O)CC(O)C2C(=O)O` (configuration not stated) [Nystatine] the growth was 0.964. Compound `CCOC(=O)CC(SP(=S)(OC)OC)C(=O)OCC` (configuration not stated) has a growth of 0.873. Compound `Fc1ccc([C@]2(Cn3cncn3)O[C@H]2c2ccccc2Cl)cc1` (racemic) has a growth of 0.97. `O=C(Nc1ccccc1-c1ccc(Cl)cc1)c1cccnc1Cl` showed a growth of 0.923. `CCN(CC)c1nc(C)cc(OP(=S)(OC)OC)n1` showed a growth of 1.04. Work on `O=C(O[C@H]1C[N+]2(CCCOc3ccccc3)CCC1CC2)C(O)(c1cccs1)c1cccs1` [Aclidinium bromide] yielded a growth of 1.12. `CCC(C)(c1ccc(O)cc1)c1ccc(O)cc1` [Bisphenol B] showed a growth of 1.05. With `CNC(=O)/C=C(\C)OP(=O)(OC)OC` the growth was 1.06. For `CO/C=C(/C(=O)OC)c1ccccc1Oc1cc(Oc2ccccc2C#N)ncn1`, the growth was 0.938. Compound `C[C@@H]1CN([C@H]2CC[C@](C#N)(c3ccc(F)cc3)CC2)CC[C@]1(C(=O)O)c1ccccc1` [Levocabastine hydrochloride] has a growth of 1.17. Compound `O=C(O)c1nc(Cl)ccc1Cl` has a growth of 0.915. With `CCn1cc(C(=O)O)c(=O)c2cc3c(cc21)OCO3` [Oxolinic acid] the growth was 0. `CC(C)(C)C(O)(CCc1ccc(Cl)cc1)Cn1cncn1` (configuration not stated) gave a growth of 0.978. Work on `C[C@]12C=CC(=O)C=C1CC[C@@H]1[C@@H]2CC[C@@]2(C)[C@H]1CC[C@]2(C)O` [Methandrostenolone] yielded a growth of 1.01. `COP(=S)(OC)Oc1nc(Cl)c(Cl)cc1Cl` showed a growth of 1.02. With `O=C(O)C(F)(F)C(F)(F)C(F)(F)C(F)(F)C(F)(F)C(F)(F)F` [PFHpA (Perfluoroheptanoic acid)] the growth was 0.939. With `OCC(O)CCl` (racemic) the growth was 0.938. `CC(=O)O[C@H]1CC[C@@]2(C)C(=CC[C@@H]3[C@@H]2CC[C@]2(C)C(=O)CC[C@@H]32)C1` [Dehydroisoandosterone 3-acetate] showed a growth of 0.905. `CC(C)N(C(=O)COc1nnc(C(F)(F)F)s1)c1ccc(F)cc1` was tested, and the growth was 0.961. With `CC(=O)OCC(=O)[C@H]1CC[C@H]2[C@@H]3CC[C@H]4C[C@H](O)CC[C@]4(C)[C@H]3C(=O)C[C@]12C` [Alfadolone acetate] the growth was 0.985. In the case of `C[C@]12CC[C@@H]3c4ccc(OC(=O)N(CCCl)CCCl)cc4CC[C@H]3[C@@H]1CC[C@@H]2O` [Estramustine], the growth is reported as 0.804. `CCC(=O)Nc1ccc(Cl)c(Cl)c1` was tested, and the growth was 0.942. `O=P1(N(CCCl)CCCl)NCCCO1` (configuration not stated) [Cyclophosphamide] gave a growth of 0.997. `Cc1cc(C(C#N)c2ccc(Cl)cc2)c(Cl)cc1NC(=O)c1cc(I)cc(I)c1O` (configuration not stated) [Closantel] showed a growth of 0.0125. Work on `COP(=S)(OC)SCN1C(=O)c2ccccc2C1=O` yielded a growth of 1.02. `C#CCOc1ccc(CCNC(=O)C(OCC#C)c2ccc(Cl)cc2)cc1OC` (configuration not stated) gave a growth of 1.

These compounds were tested on Escherichia coli IAI1 in the same assay as above. Settings: 20 µM; incubation time: 27 h, anaerobic, 37 °C.
Procedure, shortened: as §1
`C[C@@H]1C[C@@H]([C@H](O)CC2CC(=O)NC(=O)C2)C(=O)[C@@H](C)C1` [Cycloheximide] gave a growth of 0.978. In the case of `CCNC1(c2cccs2)CCCCC1=O` (configuration not stated) [Tiletamine hydrochloride], the growth is reported as 1. Work on `CCCC1COC(Cn2cncn2)(c2ccc(Cl)cc2Cl)O1` (configuration not stated) yielded a growth of 1.03. `ClC1C(Cl)C(Cl)C(Cl)C(Cl)C1Cl` (configuration not stated) was tested, and the growth was 1. For `CN1C[C@H](CNC(=O)OCc2ccccc2)C[C@@H]2c3cccc4c3c(cn4C)C[C@H]21` [Metergoline], the growth was 1.09. With `O=[N+]([O-])O[C@@H]1CO[C@H]2[C@@H]1OC[C@@H]2O` [Isosorbide mononitrate] the growth was 0.984. For `C[N+]1(C)CCCCC1`, the growth was 1.08. `N#Cc1nn(-c2c(Cl)cc(C(F)(F)F)cc2Cl)c(N)c1[S+]([O-])C(F)(F)F` (configuration not stated) showed a growth of 0.982. For `COCC(=O)N(c1c(C)cccc1C)[C@H](C)C(=O)OC`, the growth was 1.01. Compound `Cc1cc(C(F)(C(F)(F)F)C(F)(F)F)ccc1NC(=O)c1cccc(I)c1C(=O)NC(C)(C)CS(C)(=O)=O` has a growth of 0.991. For `CC1C=CC=CCCC=CC=CC=CC=CC(OC2OC(C)C(O)C(N)C2O)CC2OC(O)(CC(O)C(O)CCC(O)CC(O)CC(O)CC(=O)OC(C)C(C)C1O)CC(O)C2C(=O)O` (configuration not stated) [Nystatine], the growth was 0.993. Work on `CCOC(=O)CC(SP(=S)(OC)OC)C(=O)OCC` (configuration not stated) yielded a growth of 1.03. Compound `Fc1ccc([C@]2(Cn3cncn3)O[C@H]2c2ccccc2Cl)cc1` (racemic) has a growth of 1.01. Work on `O=C(Nc1ccccc1-c1ccc(Cl)cc1)c1cccnc1Cl` yielded a growth of 1.02. `CCN(CC)c1nc(C)cc(OP(=S)(OC)OC)n1` was tested, and the growth was 1.01. With `O=C(O[C@H]1C[N+]2(CCCOc3ccccc3)CCC1CC2)C(O)(c1cccs1)c1cccs1` [Aclidinium bromide] the growth was 1.08. `CCC(C)(c1ccc(O)cc1)c1ccc(O)cc1` [Bisphenol B] gave a growth of 1.04. For `CNC(=O)/C=C(\C)OP(=O)(OC)OC`, the growth was 1.01. `CO/C=C(/C(=O)OC)c1ccccc1Oc1cc(Oc2ccccc2C#N)ncn1` was tested, and the growth was 0.996. In the case of `C[C@@H]1CN([C@H]2CC[C@](C#N)(c3ccc(F)cc3)CC2)CC[C@]1(C(=O)O)c1ccccc1` [Levocabastine hydrochloride], the growth is reported as 1.09. `O=C(O)c1nc(Cl)ccc1Cl` showed a growth of 1.09. For `CCn1cc(C(=O)O)c(=O)c2cc3c(cc21)OCO3` [Oxolinic acid], the growth was 0.0401. For `CC(C)(C)C(O)(CCc1ccc(Cl)cc1)Cn1cncn1` (configuration not stated), the growth was 1.03. `C[C@]12C=CC(=O)C=C1CC[C@@H]1[C@@H]2CC[C@@]2(C)[C@H]1CC[C@]2(C)O` [Methandrostenolone] gave a growth of 0.989. Work on `COP(=S)(OC)Oc1nc(Cl)c(Cl)cc1Cl` yielded a growth of 0.989. `O=C(O)C(F)(F)C(F)(F)C(F)(F)C(F)(F)C(F)(F)C(F)(F)F` [PFHpA (Perfluoroheptanoic acid)] showed a growth of 1.01. With `OCC(O)CCl` (racemic) the growth was 1.02. `CC(=O)O[C@H]1CC[C@@]2(C)C(=CC[C@@H]3[C@@H]2CC[C@]2(C)C(=O)CC[C@@H]32)C1` [Dehydroisoandosterone 3-acetate] gave a growth of 1.04. With `CC(C)N(C(=O)COc1nnc(C(F)(F)F)s1)c1ccc(F)cc1` the growth was 0.973. `CC(=O)OCC(=O)[C@H]1CC[C@H]2[C@@H]3CC[C@H]4C[C@H](O)CC[C@]4(C)[C@H]3C(=O)C[C@]12C` [Alfadolone acetate] gave a growth of 1.26. In the case of `C[C@]12CC[C@@H]3c4ccc(OC(=O)N(CCCl)CCCl)cc4CC[C@H]3[C@@H]1CC[C@@H]2O` [Estramustine], the growth is reported as 0.998. Compound `CCC(=O)Nc1ccc(Cl)c(Cl)c1` has a growth of 0.949. Work on `O=P1(N(CCCl)CCCl)NCCCO1` (configuration not stated) [Cyclophosphamide] yielded a growth of 1.02. `Cc1cc(C(C#N)c2ccc(Cl)cc2)c(Cl)cc1NC(=O)c1cc(I)cc(I)c1O` (configuration not stated) [Closantel] was tested, and the growth was 1.08. `COP(=S)(OC)SCN1C(=O)c2ccccc2C1=O` was tested, and the growth was 1.08. In the case of `C#CCOc1ccc(CCNC(=O)C(OCC#C)c2ccc(Cl)cc2)cc1OC` (configuration not stated), the growth is reported as 1.06.
